Cruzain noTriton: inhibitors of Trypanosoma cruzi cruzain without detergent | purified cruzain, Z-FR-AMC fluorescence, no detergent | Potency, µM, for inactives: max response, negative = inhibition, most hits filed as inhibitors | 2.3% of 200,000 active | AID 1476 | P25779;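 also: plate controls were enzyme without inhibitor for no effect and buffer without enzyme for full effect; nearly all actives have a fitted effect of over 40% in size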
Target sequence (P25779 123-467 limits assumed): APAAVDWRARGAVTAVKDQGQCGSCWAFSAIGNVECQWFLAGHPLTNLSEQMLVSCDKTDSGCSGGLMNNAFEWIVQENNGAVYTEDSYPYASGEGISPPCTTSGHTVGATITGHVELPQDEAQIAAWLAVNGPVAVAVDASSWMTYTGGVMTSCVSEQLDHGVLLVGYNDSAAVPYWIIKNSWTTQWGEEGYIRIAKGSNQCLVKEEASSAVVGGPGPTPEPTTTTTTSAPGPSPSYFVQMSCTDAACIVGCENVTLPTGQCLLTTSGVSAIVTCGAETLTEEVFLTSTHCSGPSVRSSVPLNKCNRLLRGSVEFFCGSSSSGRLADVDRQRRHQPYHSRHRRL
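Purified cruzain at 1.5 nM, pre-incubated 15 min with compound at room temperature in 100 mM sodium acetate pH 5.5, 5 mM DTT, 0.00005% Triton X-100. Reaction started with 2 uM Z-FR-AMC; AMC fluorescence increase over 60 s gives rate.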
Cruzain inh Det: cruzain (T. cruzi) inhibition with detergent | P25779 | Potency, µM, without a hit: max response, negative = inhibition, hits mostly inhibitors | purified cruzain, Z-FR-AMC fluorescence, 0.01% Triton | 0.43% of 200,000 active;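 also: plate controls were neutral wells for no effect and buffer without enzyme for full effect; nearly all actives have a fitted effect of over 40% in size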
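Cruzain (1.5 nM) preincubated 15 min at RT with compound in 100 mM sodium acetate pH 5.5, 5 mM DTT, 0.01% Triton X-100. Reaction started with 2 uM Z-FR-AMC; AMC fluorescence (ex 360/em 450 nm) change over 60 s gave rate.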
The depositor's hits bear a star; ? = inconclusive. Rows were chosen to be rich in hits. Some 2.6% of all compounds tested hit in one or more screens of this group. Calls follow the shape of the dose curve; as a rule, active = well fitted curve in the direction sought with a large enough effect; inconclusive = small, poorly fitted or top-dose-only effect, or another doubt; inactive = no such curve, though single readings can be large; an effect the other way counts as inactive or inconclusive. Potency is read from the fitted curve at half-maximal effect.

SMILES | Cruzain noTriton | Cruzain inh Det
COc1ccc(C(=O)Nc2cccc(OC)c2)cc1 | 0.0% | 3.7%
COc1ccc(CCNC(=O)C(C)n2nc(C)c3sc4ccccc4c3c2=O)cc1OC (stereo unspecified) | 31.6µM* | -4.8%
C[C@H]1CC2[C@@H]3CCC4=CC(=O)C=C[C@]4(C)[C@@]3(Cl)[C@@H](O)C[C@]2(C)[C@@]1(O)C(=O)CO (stereo partly specified) | -5.0% | 3.7%
COCCn1c(=O)cnc2cnc(OC)nc21 | -14.3% | -4.6%
COC(=O)COc1cccc(NC(=O)c2ccc(C)cc2)c1 | -4.8% | 1.1%
CCc1cccc(NC(=O)CCS(=O)(=O)c2ccc(C)cc2)c1 | -16.8% | -2.9%
C=C(CO)C1Cc2c(ccc3c(=O)c4c(oc23)COc2cc(OC)c(OC)cc2-4)O1 (stereo unspecified) | ? | 0.7%
CCOc1ccc(S(=O)(=O)N(C)c2ccc(OCC(=O)Nc3nc(-c4cc(OC)ccc4OC)cs3)cc2)cc1 | 7.94µM* | -2.4%
Cc1nnc(NC(=O)c2ccc(-c3cccc(C(F)(F)F)c3)o2)s1 | 12.6µM* | 1.6%
CSc1ncc(Cl)c(C(=O)Nc2cc(C(F)(F)F)ccc2Cl)n1 | -7.2% | -2.2%
Cc1ccc(C(=O)N2CCN(c3ccccc3)CC2)cc1NC(=O)c1nsc2ccccc12 | -7.7% | -0.1%
CSc1ccc(/C=c2\s/c(=C\C(=O)C(C)(C)C)n(CC(=O)NCCC3=CCCCC3)c2=O)cc1 | 3.16µM* | -3.1%
Cc1[nH]c2c(Cl)cccc2c1CCN | 4.9% | 4.7%
C=Cc1c(C)c2cc3nc(cc4[nH]c(cc5nc(cc1[nH]2)C(C)=C5CCC(=O)O)c(CCC(=O)OC)c4C)[C@@]1(C)C3=CC=C(C(=O)OC)[C@H]1C(=O)OC (tested in a mixture with another compound) | ? | -16.1%
CC(=O)c1ccc(S(=O)(=O)Nc2ccc(-c3cn4c(C)csc4n3)cc2)cc1 | 25.1µM* | -3.5%
CN(C)S(=O)(=O)c1cccc(N=C2NN=C(c3ccccc3)CS2)c1 | 31.6µM* | -2.6%
CCN(CC)CCn1c(-c2ccccc2)nc2c(NCc3ccccc3)nc(C)nc21 | 2.2% | -3.1%
CSc1nc2c(c(=O)[nH]1)C(c1cccs1)C1=C(CCCC1=O)N2 (stereo unspecified) | 2.7% | -1.0%
Cc1ccc(NC(=O)COC(=O)c2ccc3c(c2)C(=O)N(CCc2ccccc2)C3=O)c(C)c1 | 25.1µM* | -1.5%
COc1ccc(-c2nnc(SCC(=O)Nc3cc(F)ccc3C)o2)cc1 | 2.2% | 3.7%
COc1ccc(-n2cc(C(=O)Nc3ccccc3C#N)c3ccccc3c2=O)cc1 | ? | -4.4%
CCOc1ccc(-c2nnc(SCC(=O)NCc3ccc(Cl)cc3)o2)cc1 | 20µM* | 25.1µM*
Cc1ccc(CSc2oc(-c3ccco3)nc2S(=O)(=O)c2ccc(C)cc2)cc1 | -11.3% | -8.6%
CC(C)[C@H](NC(=O)[C@H](CCCN=C(N)N)NC(=O)NC(Cc1ccccc1)C(=O)O)C(=O)NC(C=O)CCCN=C(N)N (stereo partly specified) | 0.0316µM* | 0.0355µM*
CC(=O)c1cccc(NC(=O)C(OC(=O)/C=C/c2ccc3c(c2)OCO3)c2ccccc2)c1 (stereo unspecified) | 10µM* | 1.6%
SMILES | Cruzain noTriton | Cruzain inh Det
CCn1c(C)c(C)c2cc(C(=O)NCc3ccc(OC(C)C)cc3)ccc21 | -3.5% | -6.5%
COC(=O)CCC(=O)OC1(C)C(=O)C=C2C=C(c3ccc(C#N)cc3)OC=C2C1=O (stereo unspecified) | 12.9% | 3.3%
COc1ccc(NC(=O)CN2CCN(S(=O)(=O)c3ccc(Br)cc3)CC2)cc1 | 11.6% | -2.4%
Cc1csc(NC(=O)c2cc([N+](=O)[O-])cc([N+](=O)[O-])c2)n1 | -15.0% | -7.4%
Cc1ccc(Nc2nc3ccccc3c3nnc(C)n23)c(C)c1 | ? | -6.2%
COC(=O)c1ccc(CC(=O)c2nc3ccccc3s2)cc1 | 31.6µM* | -2.0%
Cc1ccc(NS(=O)(=O)c2c(C)nc3sc(C)cn3c2=O)c(C)c1 | -1.2% | -5.0%
COc1ccc(/C=C2\CCCC3C2=NN(C(=O)CSc2ncn[nH]2)C3c2ccc(OC)cc2)cc1 (stereo unspecified) | ? | -4.8%
CCc1ccccc1N1CC(c2nc3ccccc3n2CCOc2ccc(Cl)c(C)c2)CC1=O (stereo unspecified) | -14.4% | -8.2%
Cc1ccn2c(=O)c(C(=O)NCCc3ccc(S(N)(=O)=O)cc3)c(O)nc2c1 | -9.3% | -0.6%
Cc1ccc(S(=O)(=O)c2nnn3c2nc(NCCc2ccccc2)c2sccc23)cc1 | 0.3% | 0.0%
O=C1C2C(c3ccccc3)(C(=O)N1c1ccc(Cl)cc1)C2(c1ccccc1)c1ccccc1 (stereo unspecified) | 25.1µM* | -1.7%
O=C(CSc1nnc(-c2ccc(Br)cc2)n1-c1ccccc1)c1ccccc1 | 2.7% | 3.0%
CN(C(=O)CSc1nnc(-c2ccccc2F)o1)C1CCCCC1 | -10.2% | 0.6%
Cc1cc2oc(=O)cc(CN3CCc4ccccc43)c2cc1Cl | ? | -3.8%
COc1ccc(N2CCN(Cc3cccn3-c3nnc(N4CCN(C5CCCCC5)CC4)s3)CC2)cc1 | -8.4% | -1.8%
COc1ccc(N2CCN(C(CNS(=O)(=O)c3ccc(OC)c(C)c3)c3ccco3)CC2)cc1 (stereo unspecified) | 1.7% | -4.4%
O=c1cc(-c2ccccc2Cl)oc2cc(O)cc(O)c12 | -5.4% | -9.9%
O=C(CN1C(=O)C2(SCC(=O)N2c2cccc(Cl)c2)c2ccccc21)NCCc1ccccc1 (stereo unspecified) | -17.2% | -2.2%
COc1ccc(Cl)cc1N(C)C(=O)C(=O)Nc1ccc2nc3n(c(=O)c2c1)CCCCC3 | ? | -5.8%
O=C(Nc1ccc(N2CCCCC2)cc1)c1ccc(F)cc1 | 25.1µM* | 3.7%
CN[C@@H]1[C@H](O[C@H]2[C@H](O[C@H]3[C@H](O)[C@@H](O)[C@H](N=C(N)N)[C@@H](O)[C@@H]3N=C(N)N)O[C@@H](C)[C@]2(O)C=O)O[C@@H](CO)[C@H](O)[C@H]1O | 6.1% | 0.8%
COc1ccc(C2NC(=O)c3sc(=S)n(-c4ccccc4)c3N2)cc1 (stereo unspecified) | 25.1µM* | -0.1%
Cc1ccc2c3c(c(SCC(=O)Nc4nccs4)nc2c1)CCCC3 | 0.7% | 2.0%
CC(C)(C)c1ccc(C(=O)NNc2ncnc3c2cnn3-c2ccccc2)cc1 | -3.4% | 1.1%
SMILES | Cruzain noTriton | Cruzain inh Det
N#C/C(=C\c1ccc(-c2ccccc2)cc1)c1nc(-c2ccco2)cs1 | ? | -6.9%
Cc1ccc(C(C)C)c(OCC(=O)Nc2ccc3c(c2)nc(CCNC(=O)c2ccco2)n3C)c1 | -13.1% | -3.1%
CCOc1cc(/C=N/NC(N)=O)cc(Br)c1OCC(=O)Nc1cccc2ccccc12 | 6.31µM* | -3.2%
CC(=O)C1=C(C)NC(SCC(=O)c2ccc(Cl)cc2Cl)=C(C#N)C1c1ccco1 (stereo unspecified) | 31.6µM* | -10.5%
COc1ccc(/C=C2\CCCC3C2=NN(C(=O)COC(=O)CNC(=O)c2ccccc2)C3c2ccc(OC)cc2)cc1 (stereo unspecified) | 15.8µM* | -25.7%
Cc1c(Cl)cccc1N/C(SCC(=O)N1CCCCCC1)=C(/C#N)c1nc2ccccc2s1 | 10µM* | -5.5%
Cc1cc(C)cc(NC(=S)NCc2ccc3[nH]c4c(c3c2)CCCC4)c1 | 31.6µM* | -0.8%
Cc1c(C)n(Cc2ccccc2)c2ccc(C(=O)N3CCN(c4ccc(F)cc4)CC3)cc12 | 31.6µM* | -1.1%
O=C(CC1S/C(=N/N=C/c2cccs2)NC1=O)Nc1ccc(Cl)c(Cl)c1 (stereo unspecified) | 20µM* | -5.0%
CC(=O)c1cc2c(cc1N/C(=N/S(=O)(=O)c1ccc(C)cc1)c1ccc(F)cc1)OCO2 | 24.9% | 1.7%
COc1ccc(-c2nc3ccccc3o2)cc1NC(=O)c1ccc(-c2cccc(Cl)c2C)o1 | 3.0% | -1.1%
COC(=O)[C@@]1(Cc2ccc(F)cc2)[C@H]2c3cc(C(=O)N(C)C)n(CCc4ccc(O)c(O)c4)c3C[C@H]2CN1C(=O)c1ccccc1 | ? | -7.2%
Cc1ccc(CN2CCCN(CC(=O)Nc3ccc(C)cc3C)S2(=O)=O)cc1 | -0.1% | -6.0%
